From PubChem BioAssay (NCI)
Compounds without any hit were thinned out: in the full panel of roughly 79,000, 15% have a hit. The source made the active and inactive calls. Rule as the data show it: active = growth inhibition above about 70%; inactive = the rest.

How the values were obtained:
[1] = NCI Yeast Anticancer Drug Screen. Data for the rad52 strain (AID 147);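 also: 0% = growth of vehicle-treated control cultures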; details: S. cerevisiae rad52 mutant growth inhibition, active compounds read high
Method in brief: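 Here a repair-compromised yeast strain receives each compound; its growth is then quantified and normalised to vehicle-only controls.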

[2] = NCI Yeast Anticancer Drug Screen. Data for the wt1 strain (AID 149);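 also: 0% = growth of vehicle-treated wt1 cultures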; details: S. cerevisiae wt1 strain (SPY 50644) growth inhibition, active compounds read high
Method in brief: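 The wt1 strain was treated with compounds, and growth was compared with vehicle-treated cultures to give inhibition.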

[3] = NCI Yeast Anticancer Drug Screen. Data for the rad50EPP+ strain (AID 151);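 also: 0% = growth of vehicle-treated control cultures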; details: S. cerevisiae rad50 mutant strain, active compounds read high
Method in brief: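 Read-out is yeast growth inhibition relative to vehicle; cells used were the rad50EPP+ strain.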

[4] = NCI Yeast Anticancer Drug Screen. Data for the mgt1 strain (AID 153); details: S. cerevisiae mgt1 mutant growth inhibition, active compounds read high
Method in brief: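 Measured: inhibition of mgt1 yeast growth by compound, normalized to vehicle-treated cultures.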

[5] = NCI Yeast Anticancer Drug Screen. Data for the rad50 strain (AID 155);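 also: 0% = growth of vehicle-only cultures of the same strain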; details: S. cerevisiae rad50 strain growth inhibition, active compounds read high
Method in brief: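 Cells are treated with compound, grown, and their growth is then scored against vehicle-only cultures of the same repair-deficient yeast strain.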

[6] = NCI Yeast Anticancer Drug Screen. Data for the mec2-1 strain (AID 157); details: S. cerevisiae mec2-1 strain, active compounds read high
Method in brief: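 Using mec2-1 yeast: add compound, measure growth, express inhibition versus vehicle-treated cultures.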

[7] = NCI Yeast Anticancer Drug Screen. Data for the rad14 strain (AID 159);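 also: 0% = growth of vehicle-treated control cultures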; details: S. cerevisiae rad14 strain growth inhibition, active compounds read high
Method in brief: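 Readout: yeast growth inhibition, referenced to vehicle-only cultures. Strain bears a defined alteration in DNA damage repair.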

[8] = NCI Yeast Anticancer Drug Screen. Data for the sgs1 mgt1 strain (AID 161);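 also: 0% = growth of cultures given vehicle only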; details: S. cerevisiae sgs1 mgt1 strain, active compounds read high
Method in brief: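 Compounds are added to genetically altered yeast, and growth is compared with cultures given vehicle alone to give percent inhibition.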

[9] = NCI Yeast Anticancer Drug Screen. Data for the cln2 rad14 strain (AID 165);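 also: 0% = growth equal to vehicle treated cultures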; details: S. cerevisiae cln2 rad14 strain, active compounds read high
Method in brief: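 Yeast strain cln2 rad14, bearing defects in cell cycle control and DNA repair, serves as the test system; values reflect growth inhibition compared with vehicle.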

[10] = NCI Yeast Anticancer Drug Screen. Data for the bub3 strain (AID 167); details: S. cerevisiae bub3 mutant strain, active compounds read high
Method in brief: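 Part of a panel of yeast mutants defective in DNA damage repair or cell cycle regulation. Each strain is grown with compound, and inhibition is calculated relative to solvent-treated cultures.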

[11] = NCI Yeast Anticancer Drug Screen. Data for the wt2 strain (AID 169);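 also: 0% = growth of vehicle-treated yeast cultures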; details: S. cerevisiae wt2 strain growth inhibition, active compounds read high
Method in brief: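 Treated yeast vs. vehicle-treated yeast: growth inhibition determined.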

[12] = NCI Yeast Anticancer Drug Screen. Data for the mlh1 strain (AID 171);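 also: 0% = growth of vehicle-treated control cultures of the same strain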; details: S. cerevisiae mlh1 strain growth inhibition, active compounds read high
Method in brief: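 A yeast strain with a defined genetic lesion serves as the test organism. Cultures receive compound or vehicle, and growth is measured.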

[13] = NCI Yeast Anticancer Drug Screen. Data for the sgs1 strain (AID 173);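 also: 0% = growth of vehicle-only control cultures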; details: S. cerevisiae sgs1 mutant, active compounds read high
Method in brief: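 A genetically defined yeast mutant is incubated with the test compound, and its growth is compared to that of the same strain given vehicle.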

[14] = NCI Yeast Anticancer Drug Screen. Data for the mlh1 rad18 strain (AID 175); details: S. cerevisiae mlh1 rad18 strain growth inhibition, active compounds read high
Method in brief: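 Steps: expose repair-defective yeast to compound; measure growth; express inhibition against vehicle-treated controls.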

[15] = NCI Yeast Anticancer Drug Screen. Data for the rad18 strain (AID 177); details: S. cerevisiae rad18 mutant growth inhibition, active compounds read high
Method in brief: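 Measured value is growth inhibition of a yeast strain bearing a DNA repair alteration, referenced to vehicle-treated cells.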

[16] = at 5.0 µM (retest, dose inferred, filed as 0.5)
[17] = at 50.0 µM (retest, dose inferred, filed as 5.0)

Measured: growth inhibition

O=S(=O)(c1cccc(C(F)(F)F)c1)N1c2ccccc2-n2cccc2C1c1cccnc1 (stereo not drawn)
active: [1]; at 11.0 µM 87% | [1]; at 33.0 µM 95% | [1]; at 100.0 µM 91% | [2]; at 33.0 µM 92% | [2]; at 100.0 µM 89% | [4]; at 11.0 µM 78% | [4]; at 33.0 µM 94% | [4]; at 100.0 µM 92% | [5]; at 11.0 µM 85% | [5]; at 33.0 µM 92% | [5]; [17] 96% | [5]; at 50.0 µM 90.5% | [5]; at 100.0 µM 87% | [6]; at 33.0 µM 92% | [6]; [17] 97% | [6]; at 50.0 µM 94.8% | [6]; at 100.0 µM 89% | [7]; at 11.0 µM 73% | [7]; at 33.0 µM 94% | [7]; at 100.0 µM 89% | [8]; [17] 98% | [8]; at 50.0 µM 96.8% | [9]; [17] 96% | [9]; at 50.0 µM 93.9% | [10]; at 33.0 µM 94% | [10]; [17] 96% | [10]; at 50.0 µM 94.7% | [10]; at 100.0 µM 90% | [11]; at 33.0 µM 93% | [11]; at 100.0 µM 91% | [12]; at 11.0 µM 70% | [12]; at 33.0 µM 93% | [12]; at 100.0 µM 88% | [13]; at 11.0 µM 73% | [13]; at 33.0 µM 92% | [13]; at 100.0 µM 89% | [14]; [17] 96% | [14]; at 50.0 µM 95.5% | [15]; at 11.0 µM 85% | [15]; at 33.0 µM 93% | [15]; at 100.0 µM 89%
inactive: [1]; at 1.2 µM -23% | [1]; at 3.7 µM 7% | [2]; at 1.2 µM -22% | [2]; at 3.7 µM -8% | [2]; at 11.0 µM 55% | [3]; at 1.2 µM -73% | [3]; at 3.7 µM -45% | [3]; at 11.0 µM -54% | [3]; at 33.0 µM -57% | [3]; at 100.0 µM -46% | [4]; at 1.2 µM -43% | [4]; at 3.7 µM -16% | [5]; at 1.2 µM -15% | [5]; at 3.7 µM 5% | [5]; [16] 27% | [6]; at 1.2 µM -59% | [6]; at 3.7 µM -32% | [6]; [16] 31% | [6]; at 11.0 µM 56% | [7]; at 1.2 µM -51% | [7]; at 3.7 µM -17% | [8]; [16] 18% | [9]; [16] 22% | [10]; at 1.2 µM -27% | [10]; at 3.7 µM 1% | [10]; [16] 25% | [10]; at 11.0 µM 62% | [11]; at 1.2 µM -23% | [11]; at 3.7 µM -41% | [11]; at 11.0 µM 60% | [12]; at 1.2 µM -43% | [12]; at 3.7 µM -15% | [13]; at 1.2 µM -40% | [13]; at 3.7 µM -21% | [14]; [16] 34% | [15]; at 1.2 µM -7% | [15]; at 3.7 µM 7%
